From PubChem BioAssay AID1159580 (chemical genetic matrix, 2015)
Screen size: about 5,500 compounds; about 2,000 (36%) were called active. About 18% were inconclusive and are not listed. Rule as the data show it: active = normalized growth mostly below about 0.91 (no sharp cut-off); inconclusive = no clear call, values can overlap the other calls; inactive = mostly above about 0.92. The list shows a part of the results.

Assay: chemical genetic growth profiling, strain panel (AID 1159580);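 also: tested at 20 µM; growth read once vehicle control cultures reached saturation at 30 °C; 1 = growth at the plate median or of vehicle wells; lower values mean less growth of the strain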
Details: S. cerevisiae deletion strains, growth OD
[1] = locus YAL040C, strain CLN3, stronger effect = lower value
[2] = locus YER002W, strain NOP16, stronger effect = lower value
[3] = locus YGR078C, strain PAC10, stronger effect = lower value
[4] = locus YNL175C, strain NOP13, stronger effect = lower value
[5] = locus YNL197C, strain WHI3, stronger effect = lower value
[6] = locus YNL224C, strain SQS1, stronger effect = lower value
[7] = locus YNL322C, strain KRE1, stronger effect = lower value
[8] = locus YOR083W, strain WHI5 (second series), stronger effect = lower value

Measured: normalized growth

O=C1C=CC(=O)C=C1
inactive: [1] 0.986 | [2] 1 | [3] 0.912 | locus YMR263W, strain SAP30, stronger effect = lower value 1 | locus YMR307W, strain GAS1, stronger effect = lower value 1.04 | [4] 1.02 | [5] 1.05 | [6] 1 | [7] 0.99 | [8] 1.01 | locus YPL055C, strain LGE1, stronger effect = lower value 0.979

CC(=O)O[C@H]1CC2(C)[C@@H](C[C@@H](O)[C@H]3[C@@]4(C)CC[C@@H](O)[C@@H](C)[C@@H]4CC[C@@]32C)C1=C(CCC=C(C)C)C(=O)O (stereo partly drawn)
inactive: [1] 1.02 | locus YCL061C, strain MRC1 (second series), stronger effect = lower value 1.01 | locus YDR150W, strain NUM1, stronger effect = lower value 1.02 | locus YDR363W, strain ESC2, stronger effect = lower value 1.02 | [2] 1.04 | [3] 1.03 | [4] 1 | [5] 1 | [6] 0.974 | [7] 1.01 | [8] 0.996 | locus YPL241C, strain CIN2, stronger effect = lower value 1.01
